In PubChem BioAssay (NCI):
About 79,000 compounds went through this panel and 15% of them were active in at least one assay; those are over-represented in the sample as a whole. Cut-off read from the data, not from the text of the source: active = growth inhibition above about 70%; inactive = the rest. Where a SMILES comes first, the peptide text is derived from it. The star is where a group is joined. Trt = c1ccc(C(c2ccccc2)(c2ccccc2)*)cc1; Cbz = O=C(OCc1ccccc1)*; Bz = O=C(c1ccccc1)*

Experiments:
[1] = NCI Yeast Anticancer Drug Screen. Data for the rad50 strain (AID 155);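 note: 0% = growth of vehicle-only cultures of the same strain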; conditions: S. cerevisiae rad50 strain growth inhibition; at 50.0 µM; active compounds read high
Summary of the method: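 DNA repair mutant yeast, compound exposure, growth read-out; inhibition is taken relative to vehicle.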

[2] = NCI Yeast Anticancer Drug Screen. Data for the mec2-1 strain (AID 157); conditions: S. cerevisiae mec2-1 strain, at 50.0 µM, active compounds read high
Summary of the method: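 Growth inhibition is read against vehicle-treated controls after compound exposure of the mec2-1 yeast strain, which is defective in DNA damage repair or cell cycle control.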

[3] = NCI Yeast Anticancer Drug Screen. Data for the sgs1 mgt1 strain (AID 161);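 note: 0% = growth of cultures given vehicle only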; conditions: S. cerevisiae sgs1 mgt1 strain, at 50.0 µM, active compounds read high
Summary of the method: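 Percent growth inhibition was derived by comparing compound-exposed mutant yeast with vehicle-exposed cultures. The strain carries alterations in DNA damage repair.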

[4] = NCI Yeast Anticancer Drug Screen. Data for the cln2 rad14 strain (AID 165);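 note: 0% = growth equal to vehicle treated cultures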; conditions: S. cerevisiae cln2 rad14 strain, at 50.0 µM, active compounds read high
Summary of the method: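 Growth inhibition, relative to vehicle-treated controls, is the read-out. The test organism is a yeast strain with defined genetic alterations, cln2 rad14.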

[5] = NCI Yeast Anticancer Drug Screen. Data for the bub3 strain (AID 167); conditions: S. cerevisiae bub3 mutant strain, at 50.0 µM, active compounds read high
Summary of the method: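 In this screen, a yeast mutant lacking normal mitotic checkpoint function is challenged with compound. Relative growth versus vehicle gives the inhibition value.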

[6] = NCI Yeast Anticancer Drug Screen. Data for the mlh1 rad18 strain (AID 175); conditions: S. cerevisiae mlh1 rad18 strain growth inhibition; at 50.0 µM; active compounds read high
Summary of the method: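 Cells of a genetically altered yeast strain, deficient in DNA damage repair, were treated with compound. Their growth was then compared with that of vehicle-treated cultures to give inhibition.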

Measured: growth inhibition

CCC(CC(C)C)C(=O)OCCBr (stereo unspecified)
inactive: [1] 17.9% | [2] 15.2% | [3] 20.6% | [4] -12.8% | [5] 45.5% | [6] 14.4%

CNc1nc(Cl)cc2nc(Cl)cn12
inactive: [1] -2.15% | [2] 15.8% | [3] -18.6% | [4] -12.1% | [5] 8.3% | [6] 4.55%

CC1CCC2C(C(=O)O[C@H]3C4C=CO[C@@H](OC5OC(CO)C(O)C(O)C5O)C4[C@@]4(CO)O[C@@H]34)=CO[C@@H](OC3OC(CO)C(O)C(O)C3O)C12 (stereo partly specified)
inactive: [1] -12.3% | [2] -32.5% | [3] -18.6% | [4] 4.2% | [5] -12.8% | [6] -11.4%

Nc1ncnc(N)c1NC(=O)CCCCc1ccccc1
inactive: [1] 4.25% | [2] -12.2% | [3] -13.2% | [4] 4.8% | [5] 1.4% | [6] -5.9%

CNC(=O)Nc1ccnc(=O)[nH]1
inactive: [1] -10.6% | [2] -1.85% | [3] -6.15% | [4] -28.3% | [5] -9.55% | [6] -8.8%

O=C(COc1ccccc1Cl)N1N=C(c2ccc(Cl)cc2)CC1(O)c1ccccc1 (stereo unspecified)
inactive: [1] -17.9% | [2] -7.2% | [3] -43.2% | [4] -0.85% | [5] -25.8% | [6] -16.9%

C=CC(=O)Nc1ccc(Br)cc1
inactive: [1] 2.85% | [2] -9.2% | [3] -4.35% | [4] -6.9% | [5] 8.65% | [6] 2.35%

CC(=O)Nc1cc(C)c(C)cc1[N+](=O)[O-]
inactive: [1] -2.5% | [2] -16.6% | [3] -9.45% | [4] 3.3% | [5] -27.1% | [6] -11.7%

CCN(CC)C(=O)C1=C(C)NC(C)=C(C(=O)N(CC)CC)C1
inactive: [1] -36.7% | [2] -55% | [3] -18.6% | [4] -22.1% | [5] -8.35% | [6] -68.5%

CC(=O)/C=C1/NC(C(=O)c2ccccc2)=CNC1c1ccccc1 (stereo unspecified)
inactive: [1] 4.95% | [2] 3.75% | [3] 20.6% | [4] -14.5% | [5] 9.95% | [6] 18.8%

CSc1nc(NC(=O)O)c(N(C(C)=O)C(=O)O)c(=O)n1C
inactive: [1] -15.3% | [2] 0.6% | [3] 4.55% | [4] 19.7% | [5] -9.35% | [6] -13.5%

Cc1nc2ccccc2c(=O)n1C
inactive: [1] -7.5% | [2] -17.9% | [3] 10.7% | [4] 2.35% | [5] -5.4% | [6] 3.95%

COC(=O)C(C#N)C1NC(=O)c2ccccc21 (stereo unspecified)
inactive: [1] 9.75% | [2] -2.4% | [3] 10.2% | [4] 1.45% | [5] -8.3% | [6] 7.15%

Cn1c(-c2ccc(Br)cc2)cc2[nH]c(=S)nc(N)c2c1=O
inactive: [1] -16.8% | [2] -23.9% | [3] -14% | [4] -12.3% | [5] -7.75% | [6] 2.5%

O=C(NC1(C(=O)O)CCCC1)c1ccccc1
inactive: [1] -34.5% | [2] -27.2% | [3] -12.7% | [4] -31.7% | [5] -4.35% | [6] 0.7%

CCSc1nnc2c(-c3ccccc3)n[nH]c2n1
inactive: [1] -0.75% | [2] -0.05% | [3] -21.8% | [4] -25.9% | [5] -27.6% | [6] -12.1%

CCOc1c(N=Nc2ccccc2Cl)c(C)nn1C(N)=S
inactive: [1] -14.2% | [2] 8.7% | [3] 45.5% | [4] -2.25% | [5] 53.4% | [6] 49.4%

O=C1CCC(=O)N2CCCCN12
inactive: [1] -4.7% | [2] -12.4% | [3] 11% | [4] 18.6% | [5] 22.5% | [6] 13.1%

CC(=O)OCC1OC(n2c3c(cc(C#N)c2=S)CCCCC3)C(OC(C)=O)C(OC(C)=O)C1OC(C)=O (stereo unspecified)
inactive: [1] 27.1% | [2] -1.7% | [3] 3.1% | [4] -32.9% | [5] -0.8% | [6] -7.1%

Cc1cccc(NN)c1
inactive: [1] 59.6% | [2] 32.1% | [3] 7.45% | [4] 30% | [5] 23.3% | [6] 32.9%

COc1nc2[nH]ccc2c(=O)n1C
inactive: [1] -10.9% | [2] -20.1% | [3] -9.1% | [4] 10.3% | [5] -10.4% | [6] 17.4%

CCCCCCCCCCCCCCCCCCNC(=O)N1CCC(C)CC1
inactive: [1] -7.9% | [2] -4.8% | [3] 21.2% | [4] -13.7% | [5] 4.95% | [6] -24.6%

C=CCOC(=O)Nc1ccc(S(=O)(=O)N2CCCCC2)cc1
inactive: [1] 9% | [2] 6.1% | [3] 2.95% | [4] -17.4% | [5] 17.6% | [6] -5.15%

Cc1c(-c2ccccc2)[nH]c2ccc(Cl)cc2c1=O
inactive: [1] -7.5% | [2] -30.9% | [3] 28.9% | [4] 2.8% | [5] -5.1% | [6] 6.25%

COc1cc(C)cc(C(=O)C2=NNCC2c2ccccc2)c1O (stereo unspecified)
inactive: [1] 23.1% | [2] 19.4% | [3] 26.8% | [4] 10.9% | [5] 17.1% | [6] 16.2%

Nc1ccc2ncc(NCc3ccc(F)cc3)nc2c1
inactive: [1] -4% | [2] -25.9% | [3] -25.6% | [4] 18.1% | [5] 3.4% | [6] 5.15%

O=C(Cc1ccccc1)NCc1ccccc1Cl
inactive: [1] -1.05% | [2] 9.2% | [3] 5.65% | [4] 0.05% | [5] 9.75% | [6] 6.05%

O=[N+]([O-])c1cc2c(cc1Cl)C1C(C3C2C2(Cl)C(Cl)=C(Cl)C3(Cl)C2(Cl)Cl)C2(Cl)C(Cl)=C(Cl)C1(Cl)C2(Cl)Cl (stereo unspecified)
inactive: [1] 24.4% | [2] 9.6% | [3] 30.2% | [4] 24.2% | [5] 20.6% | [6] 18%

C=C(C)COc1ccc(C2OCC(CC)C(CCC)O2)cc1 (stereo unspecified)
inactive: [1] -4.3% | [2] -10.6% | [3] -7.5% | [4] -45% | [5] 5% | [6] -9.25%

CCN(CC)CCNc1ccc2ncn3c4ccc(OC)cc4c(=O)c1c23
inactive: [1] 4.35% | [2] -1.9% | [3] -34.9% | [4] 18.6% | [5] 20.9% | [6] 34.2%

CN1CCN(c2c3c(nc4ccccc24)CCCC3)CC1
inactive: [1] -6.45% | [2] 2% | [3] -2.4% | [4] -40.2% | [5] -10.3% | [6] -22%

COC(=O)C(=O)C(C(=O)C(N)=O)c1nc2ccc(C(=O)c3ccccc3)cc2[nH]c1=O (stereo unspecified)
inactive: [1] 0.35% | [2] 5.45% | [3] -17.2% | [4] -9.25% | [5] -19.1% | [6] 9.85%

O=C1NC(=O)C(c2ccco2)N1 (stereo unspecified)
inactive: [1] 3.7% | [2] -1.55% | [3] -12.2% | [4] 4.8% | [5] -16.7% | [6] 8.2%

CC1CCC2CCCCC2/C1=N\NC(N)=O (stereo unspecified)
inactive: [1] -10.8% | [2] -3.9% | [3] 3.95% | [4] 2.35% | [5] 0.25% | [6] -16.7%

CCOC(=O)C(NC(=O)NC(C(=O)OCC)C(=O)OCC)C(=O)OCC
inactive: [1] -16.7% | [2] -20.6% | [3] -6.55% | [4] -4.05% | [5] -7.7% | [6] -17.6%

COC(=O)C1(C(=O)OC)O[C@@H](c2ccccc2)[C@H]2C(=O)N(C)C(=O)[C@H]21
inactive: [1] 7.05% | [2] 0.9% | [3] 7.45% | [4] 8.8% | [5] -1.1% | [6] 13.8%

Cc1c2c(C#N)nccc2c(C)c2c1c1ccccc1n2Cc1ccccc1
inactive: [1] 33.5% | [2] 14.1% | [3] -8.3% | [4] 20.9% | [5] -28.7% | [6] -45.6%

CCCC(O)C(C)N (stereo unspecified)
inactive: [1] 4.3% | [2] -3.1% | [3] -2.9% | [4] -0.2% | [5] -2.25% | [6] -3.15%

CC(C)Cc1c(N)nc(NCCCC(N)C(=O)O)[nH]c1=O (stereo unspecified)
inactive: [1] 13.5% | [2] -16.9% | [3] -3.55% | [4] 13.1% | [5] 9.8% | [6] 11.8%

CNC(=S)SC1=NS(=O)(=O)c2ccccc2N1
inactive: [1] -9.1% | [2] -5.05% | [3] -2.75% | [4] 12.4% | [5] -9.75% | [6] 23.4%

COC(=O)C(CSC(=O)c1ccccc1)NC(=O)CNC(=O)CNC(=O)C(CCCCNC(=O)OCc1ccccc1)NC(=O)CNC(=O)C(CSC(c1ccccc1)(c1ccccc1)c1ccccc1)NC(=O)OCc1ccccc1 (stereo unspecified) (Cbz-C(Trt)GK(Cbz)GGC(Bz)-OMe; configuration not given here)
inactive: [1] -4.85% | [2] 22.9% | [3] 25.8% | [4] -6% | [5] -53.1% | [6] 32.1%
